# Inconclusive results are not listed. Entries that show only a call come without a potency. Unmarked numbers belong to inactive results. Calls of active or inactive are those of the source. Calls follow the shape of the dose curve; as a rule, active = well fitted cell-killing curve with a large enough effect in the repeat runs; inconclusive = weak or mixed curves, or effect the other way; inactive = flat fitted curve, though single readings scatter.
# Assay: qHTS RealTime-Glo MT Cell Viability Assay in HEK293 cells - 32 hour (AID 1224868); also: nearly all actives have a fitted effect of over 50% in size; as to activity change, negative = cytotoxic: top concentration of the series differs between compounds
# Conditions: RealTime-Glo luminescence; series mostly up to 76.8 µM
# From the text: National Center for Advancing Translational Sciences [NCATS]
# NIH Chemical Genomics Center [NCGC]
# U.S. Environmental Protection Agency [EPA]
# National Institutes of Environmental Health Sciences [NIEHS]
# National Toxicology Program [NTP]
# U.S. Food and Drug Administration [FDA]
# Measure of cell viability is critical in the cell-base assay. Analysis of cell viability is necessary for the characterization of cell responses to cytotoxic drugs and environmental stress. A RealTime-Glo MT Cell Viability Assay to monitor cell viability in real time of continues cell culture during 40 hours of compound treatment was used to screen Tox21 10K library compounds in Hek293 cells. The RealTime-Glo MT Cell Viability Assay is a nonlytic, homogeneous, bioluminescent method to measure cell viability in real time using a simple, plate-based method. The assay involves adding NanoLuc luciferase and a cell-permeant prosubstrate to cells in culture. Viable cells reduce the proprietary prosubstrate to generate a substrate for NanoLuc luciferase. This substrate diffuses from cells into the surrounding culture medium, where it is rapidly used by the NanoLuc Enzyme to produce a luminescent signal. The signal correlates with the number of viable cells, making the assay well suited for cytotoxicity studies.
# Tox21 Assay Protocol Summary:
# The mixture of Hek293 cell suspension and reagents were dispensed at 600cells/6 ul/well in 1536-well tissue culture treated black solid bottom plates using a Multidrop dispenser. After the assay plates were incubated at a 37 C/5% CO2 incubator for 5 hours, 23 nL of compounds dissolved in DMSO, positive and negative controls was transferred to the assay plate by a pintool work station. The plates were incubated at 37 C for 40 hours. The luminescence intensity were measured at 0h, 8h, 16h, 24h, 32h and 40h time points using ViewLux plate reader during compound treatment.
# Potency is read from the fitted curve at half-maximal effect.
Structure (SMILES),Potency,"activity change, negative = cytotoxic"
Cc1ccc(N(CC2=NCCN2)c2cccc(O)c2)cc1,inactive,
CCN(CC)C(=O)N1CCN(C)CC1,inactive,
Cc1ccc2c(c1[N+](=O)[O-])C(=O)c1ccccc1C2=O,0.958 µM (active),
CCCCOC(=O)CCCCC(=O)OCCCC,inactive,
CC(C)C(O)C(C)(C)CO (stereo not given),0.801 µM (active),
c1ccc2sc(SSc3nc4ccccc4s3)nc2c1,,12.7% [at 15.8 µM]
Cc1cccc(C)c1NC(=O)c1cc(S(N)(=O)=O)c(Cl)cc1O,inactive,
CCCCCCCCCCCCCOS(=O)(=O)O,inactive,
O=C(O)CN1C(=O)c2cccc3cccc(c23)C1=O,inactive,
COC(=O)c1sccc1S(N)(=O)=O,inactive,
CC(CO)(CO)C(=O)O,inactive,
CCCCCCCC/C=C/C(=O)O,inactive,
N[C@@H](Cc1cc(I)c(O)c(I)c1)C(=O)O,inactive,
CC(=O)OCC1=C(C(=O)O)N2C(=O)[C@@H](NC(=O)CSc3ccncc3)[C@H]2SC1,inactive,
O=C(O)CCS,inactive,
C=CC(=O)O,inactive,
[Cl][Nd]([Cl])[Cl],inactive,
Nc1ccc(NC(=O)c2ccc(N)cc2)cc1,inactive,
CCOC(=O)c1c(N)sc2c1CCN(Cc1ccccc1)C2,21.3 µM (active),
COC(C)(C)OC,inactive,

Structure (SMILES),Potency,"activity change, negative = cytotoxic"
O=C(Oc1ccccc1)c1ccc2ccccc2c1O,inactive,
O=C(O)/C=C/c1ccc(O)c(O)c1,inactive,
CC(C(=O)O)c1ccc(C(=O)c2cccs2)cc1 (stereo not given),inactive,
CC(=O)OCC(C)C,inactive,
CCCCCc1ccco1,inactive,
CC(C)Cc1ccc(CC(=O)O)cc1,inactive,
CC[C@@H](CO)NCCN[C@@H](CC)CO,inactive,
CC(=O)N[C@@H](Cc1ccc(O)cc1)C(=O)O,inactive,
SCCc1cnccn1,inactive,
CNc1c2c(nn1C)CCCC2,inactive,
CC(=O)OCCC1CCCCC1,inactive,
O=C(O)CO,inactive,
CNS(=O)(=O)c1cc(C(=O)N2CCC(CCN3C4CCC3CC(n3c(C)nc5ccccc53)C4)(c3cccc(F)c3)CC2)c(Cl)cc1F (stereo not given),5.49 µM (active),
O=S(=O)(Cl)c1c(Cl)cccc1Cl,inactive,
CCCCC[C@H](O)/C=C/[C@H]1[C@H](O)CC(=O)[C@@H]1C/C=C\CCCC(=O)O,inactive,
O=C(O)c1ccc(O)cc1O,inactive,
Nc1ccc(S(=O)(=O)NCc2ccccc2)cc1,inactive,
CCOC(=O)N1CCC(Nc2ccc(Cl)cc2N)CC1,inactive,
Cc1ccc(Cl)cc1N,inactive,
NC(=O)c1ccccc1[N+](=O)[O-],inactive,
